From publication PMC7862700, “An all-to-all approach to the identification of sequence-specific readers for epigenetic DNA modifications on cytosine” come the findings set out here.

Common to all, as to assay: DAPPL (digital affinity profiling via proximity ligation, sequencing); 10 mM Tris-HCl pH 7.5, 50 mM NaCl, 1 mM DTT, 4% glycerol, room temperature, 30 min; GST-TFs on glutathione beads, 16-mer random dsDNA library, 0.1% formaldehyde crosslink after washing; high values mean tight binding
The target in assay [1] is T1, FEV (Homo sapiens, UniProt Q99581 1-238).
T1 sequence: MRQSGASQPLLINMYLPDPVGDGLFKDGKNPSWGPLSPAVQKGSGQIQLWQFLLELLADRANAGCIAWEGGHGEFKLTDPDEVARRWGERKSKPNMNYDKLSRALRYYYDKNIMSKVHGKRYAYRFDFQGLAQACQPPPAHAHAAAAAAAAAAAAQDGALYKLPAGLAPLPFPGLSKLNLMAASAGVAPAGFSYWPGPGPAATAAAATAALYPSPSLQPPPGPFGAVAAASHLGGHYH
The settings on record: protein: recombinant; tags: N-terminal GST; dsDNA, one strand shown. Summed up: (§1)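 Human transcription factors fused to GST were expressed in yeast, captured on glutathione beads, given DNA barcodes and pooled with a GST-only negative control. Pools were incubated with 200 nmole of a 16-mer random double-stranded DNA library in Tris/NaCl/DTT/glycerol buffer at room temperature for 30 min. They were then washed, crosslinked with 0.1% formaldehyde, proximity-ligated (BsaI/T4 ligase, 1 h, 37 °C), PCR-amplified and sequenced on an Illumina NextSeq500. Binding signal is each 6-mer's read frequency for a factor divided by its frequency for the GST control.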

Assay [2] has as its target ETV5 (Homo sapiens, UniProt P41161 1-510). The conditions noted are these: protein: recombinant; tags: N-terminal GST; dsDNA, one strand shown. The method in brief:
as §1

For assay [3], the target named is HSF1 (Homo sapiens, UniProt Q00613 1-529). The settings on record: protein: recombinant; tags: N-terminal GST; chain copies: 3; dsDNA, one strand shown. Summed up:
as §1

Assay [4] deals with T2, SPIC (Homo sapiens, UniProt Q8N5J4 1-248).
T2 sequence: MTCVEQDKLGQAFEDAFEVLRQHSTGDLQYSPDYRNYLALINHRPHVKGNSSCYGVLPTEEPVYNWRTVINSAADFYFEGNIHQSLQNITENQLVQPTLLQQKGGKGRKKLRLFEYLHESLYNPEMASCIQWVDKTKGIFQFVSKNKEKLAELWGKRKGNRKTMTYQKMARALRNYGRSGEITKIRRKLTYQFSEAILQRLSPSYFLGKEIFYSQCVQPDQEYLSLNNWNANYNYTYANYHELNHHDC
The settings on record: protein: recombinant; tags: N-terminal GST; dsDNA, one strand shown. Summed up: as §1

Assay [5] concerns the target ELF4 (Homo sapiens, UniProt Q99607 1-663). The settings on record: protein: recombinant; tags: N-terminal GST; dsDNA, one strand shown. The method in brief:
as §1

Assay [6] addresses T3, ELK4 (Homo sapiens, UniProt P28324-2 1-405).
T3 sequence: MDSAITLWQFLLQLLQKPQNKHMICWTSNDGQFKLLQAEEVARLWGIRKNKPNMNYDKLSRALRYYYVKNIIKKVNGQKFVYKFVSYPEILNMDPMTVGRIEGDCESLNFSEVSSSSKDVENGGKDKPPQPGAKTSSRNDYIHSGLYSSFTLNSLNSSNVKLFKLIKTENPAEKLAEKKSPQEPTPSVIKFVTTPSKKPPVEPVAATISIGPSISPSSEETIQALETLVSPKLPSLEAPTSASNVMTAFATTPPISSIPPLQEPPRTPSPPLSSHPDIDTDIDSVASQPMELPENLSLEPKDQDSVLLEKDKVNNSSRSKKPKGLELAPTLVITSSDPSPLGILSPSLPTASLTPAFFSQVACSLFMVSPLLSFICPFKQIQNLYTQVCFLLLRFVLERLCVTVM
The conditions noted are these: protein: recombinant; tags: N-terminal GST; dsDNA, one strand shown. The method in brief:
as §1

The target of assay [7] is T4, ETV2 (Homo sapiens, UniProt O00321 1-342).
T4 sequence: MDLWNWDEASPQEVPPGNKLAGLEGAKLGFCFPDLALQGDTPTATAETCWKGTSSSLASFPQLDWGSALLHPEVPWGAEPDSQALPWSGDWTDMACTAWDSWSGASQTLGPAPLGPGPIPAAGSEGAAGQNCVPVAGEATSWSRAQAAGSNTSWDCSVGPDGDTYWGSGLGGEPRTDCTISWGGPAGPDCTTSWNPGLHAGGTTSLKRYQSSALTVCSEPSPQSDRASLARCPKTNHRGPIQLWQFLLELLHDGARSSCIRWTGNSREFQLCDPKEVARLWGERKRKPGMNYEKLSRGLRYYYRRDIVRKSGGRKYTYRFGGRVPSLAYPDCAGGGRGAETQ
The settings on record: protein: recombinant; tags: N-terminal GST; dsDNA, one strand shown. Summed up: as §1

Assay [8] concerns the target T5, ELF3 (Homo sapiens, UniProt P78545 1-371).
T5 sequence: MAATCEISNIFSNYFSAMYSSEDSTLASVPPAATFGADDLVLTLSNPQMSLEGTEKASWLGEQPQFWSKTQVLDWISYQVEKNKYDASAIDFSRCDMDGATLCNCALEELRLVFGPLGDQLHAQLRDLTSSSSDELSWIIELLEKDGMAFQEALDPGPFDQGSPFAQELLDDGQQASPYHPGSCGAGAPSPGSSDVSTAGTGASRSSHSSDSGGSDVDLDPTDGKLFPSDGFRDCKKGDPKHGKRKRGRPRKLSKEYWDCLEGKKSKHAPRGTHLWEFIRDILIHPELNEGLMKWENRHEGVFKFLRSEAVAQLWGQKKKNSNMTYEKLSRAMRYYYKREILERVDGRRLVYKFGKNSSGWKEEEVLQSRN
The settings on record: protein: recombinant; tags: N-terminal GST; dsDNA, one strand shown. Summed up:
as §1

In assay [9] the target is CRX (Homo sapiens, UniProt O43186 1-299). The conditions noted are these: protein: recombinant; tags: N-terminal GST; dsDNA, one strand shown. Summed up:
as §1

In assay [10] the target is ETV1 (Homo sapiens, UniProt P50549 1-477). The settings on record: protein: recombinant; tags: N-terminal GST; dsDNA, one strand shown. The method in brief:
as §1

Assay [11] deals with T6, ERF (Homo sapiens, UniProt P50548 1-548).
T6 sequence: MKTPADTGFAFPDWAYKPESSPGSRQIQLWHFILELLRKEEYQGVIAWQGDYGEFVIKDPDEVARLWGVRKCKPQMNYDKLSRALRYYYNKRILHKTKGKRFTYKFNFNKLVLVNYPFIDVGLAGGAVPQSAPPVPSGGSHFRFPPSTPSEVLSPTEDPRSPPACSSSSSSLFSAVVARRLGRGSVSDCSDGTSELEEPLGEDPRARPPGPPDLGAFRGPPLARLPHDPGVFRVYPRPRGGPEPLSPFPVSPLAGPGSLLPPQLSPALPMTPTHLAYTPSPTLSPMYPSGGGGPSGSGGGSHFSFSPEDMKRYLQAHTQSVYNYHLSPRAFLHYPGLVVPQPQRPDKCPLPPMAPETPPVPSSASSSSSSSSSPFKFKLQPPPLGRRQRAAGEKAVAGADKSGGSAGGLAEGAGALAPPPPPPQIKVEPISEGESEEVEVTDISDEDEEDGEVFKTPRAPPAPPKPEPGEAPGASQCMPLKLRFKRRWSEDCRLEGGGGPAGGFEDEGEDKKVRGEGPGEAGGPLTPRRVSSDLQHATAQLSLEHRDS
The settings on record: protein: recombinant; tags: N-terminal GST; dsDNA, one strand shown. The method in brief: as §1

Assay [12] deals with T7, ETV3L (Homo sapiens, UniProt Q6ZN32 1-361).
T7 sequence: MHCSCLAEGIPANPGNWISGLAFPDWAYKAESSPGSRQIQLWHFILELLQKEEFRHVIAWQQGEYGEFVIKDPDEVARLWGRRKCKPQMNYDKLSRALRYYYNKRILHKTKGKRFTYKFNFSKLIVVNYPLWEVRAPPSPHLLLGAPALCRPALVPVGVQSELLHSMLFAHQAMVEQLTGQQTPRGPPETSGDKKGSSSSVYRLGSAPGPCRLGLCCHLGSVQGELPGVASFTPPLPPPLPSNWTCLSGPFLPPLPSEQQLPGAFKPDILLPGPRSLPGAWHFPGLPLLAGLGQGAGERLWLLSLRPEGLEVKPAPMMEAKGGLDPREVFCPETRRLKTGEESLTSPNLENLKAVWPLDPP
The settings on record: protein: recombinant; tags: N-terminal GST; dsDNA, one strand shown. The method in brief:
as §1

The target of assay [13] is T8, ETS2 (Homo sapiens, UniProt P15036 1-469).
T8 sequence: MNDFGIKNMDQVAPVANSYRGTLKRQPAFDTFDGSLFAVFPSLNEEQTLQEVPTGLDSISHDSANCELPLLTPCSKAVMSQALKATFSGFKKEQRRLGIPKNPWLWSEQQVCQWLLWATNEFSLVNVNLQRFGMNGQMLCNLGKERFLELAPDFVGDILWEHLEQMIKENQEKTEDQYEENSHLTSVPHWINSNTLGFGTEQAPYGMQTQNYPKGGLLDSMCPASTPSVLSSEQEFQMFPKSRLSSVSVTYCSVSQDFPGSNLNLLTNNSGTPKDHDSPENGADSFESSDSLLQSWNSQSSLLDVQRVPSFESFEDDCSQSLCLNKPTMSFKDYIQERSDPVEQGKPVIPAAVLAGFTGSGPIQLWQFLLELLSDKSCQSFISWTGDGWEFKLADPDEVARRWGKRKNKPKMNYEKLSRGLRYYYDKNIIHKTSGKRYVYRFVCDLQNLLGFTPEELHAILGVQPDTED
The settings on record: protein: recombinant; tags: N-terminal GST; dsDNA, one strand shown. The method in brief: as §1

Assay [14] addresses T9, SPDEF (Homo sapiens, UniProt O95238 1-335).
T9 sequence: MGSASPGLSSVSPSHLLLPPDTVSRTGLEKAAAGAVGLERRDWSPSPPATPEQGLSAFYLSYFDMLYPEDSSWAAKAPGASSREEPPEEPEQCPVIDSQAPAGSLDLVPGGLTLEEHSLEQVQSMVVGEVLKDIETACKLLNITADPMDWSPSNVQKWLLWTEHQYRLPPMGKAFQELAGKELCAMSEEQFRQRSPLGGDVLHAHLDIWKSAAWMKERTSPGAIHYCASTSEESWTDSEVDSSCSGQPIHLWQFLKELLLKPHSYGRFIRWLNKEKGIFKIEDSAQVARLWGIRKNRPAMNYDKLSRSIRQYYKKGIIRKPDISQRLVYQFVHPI
The conditions noted are these: protein: recombinant; tags: N-terminal GST; dsDNA, one strand shown. The method in brief: as §1

For assay [15], the target named is T10, ETV7 (Homo sapiens, UniProt Q9Y603 1-341).
T10 sequence: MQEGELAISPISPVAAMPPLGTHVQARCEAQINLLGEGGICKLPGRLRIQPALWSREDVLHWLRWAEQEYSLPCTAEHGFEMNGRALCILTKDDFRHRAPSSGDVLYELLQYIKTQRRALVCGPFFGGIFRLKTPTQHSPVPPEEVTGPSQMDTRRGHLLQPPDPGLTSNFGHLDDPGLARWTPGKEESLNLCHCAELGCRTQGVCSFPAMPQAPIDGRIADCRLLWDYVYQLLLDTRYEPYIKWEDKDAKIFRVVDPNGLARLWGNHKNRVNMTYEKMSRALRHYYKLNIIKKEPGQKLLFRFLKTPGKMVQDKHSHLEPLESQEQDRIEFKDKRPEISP
The settings on record: protein: recombinant; tags: N-terminal GST; dsDNA, one strand shown. Summed up:
as §1

For assay [16], the target named is T11, ELF5 (Homo sapiens, UniProt Q9UKW6-2 1-255).
T11 sequence: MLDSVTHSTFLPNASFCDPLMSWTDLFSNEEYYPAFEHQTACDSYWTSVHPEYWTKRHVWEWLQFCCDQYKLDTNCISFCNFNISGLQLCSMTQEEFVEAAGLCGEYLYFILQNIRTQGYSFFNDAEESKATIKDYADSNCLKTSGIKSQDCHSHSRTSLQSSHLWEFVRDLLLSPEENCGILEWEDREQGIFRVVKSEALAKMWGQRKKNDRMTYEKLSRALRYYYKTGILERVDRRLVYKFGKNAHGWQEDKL
The conditions noted are these: protein: recombinant; tags: N-terminal GST; dsDNA, one strand shown. The method in brief: as §1

The target in assay [17] is T12, ETV3 (Homo sapiens, UniProt P41162-2 1-143).
T12 sequence: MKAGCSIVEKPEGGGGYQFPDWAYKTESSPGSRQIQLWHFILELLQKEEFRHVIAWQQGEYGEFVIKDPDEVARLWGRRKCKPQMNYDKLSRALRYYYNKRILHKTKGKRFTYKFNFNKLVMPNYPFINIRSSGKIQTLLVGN
The settings on record: protein: recombinant; tags: N-terminal GST; dsDNA, one strand shown. The method in brief: as §1

The target in assay [18] is ETV6 (Homo sapiens, UniProt P41212 1-452). The conditions noted are these: protein: recombinant; tags: N-terminal GST; dsDNA, one strand shown. The method in brief: as §1
Chain of ETV6 (P41212 whole entry): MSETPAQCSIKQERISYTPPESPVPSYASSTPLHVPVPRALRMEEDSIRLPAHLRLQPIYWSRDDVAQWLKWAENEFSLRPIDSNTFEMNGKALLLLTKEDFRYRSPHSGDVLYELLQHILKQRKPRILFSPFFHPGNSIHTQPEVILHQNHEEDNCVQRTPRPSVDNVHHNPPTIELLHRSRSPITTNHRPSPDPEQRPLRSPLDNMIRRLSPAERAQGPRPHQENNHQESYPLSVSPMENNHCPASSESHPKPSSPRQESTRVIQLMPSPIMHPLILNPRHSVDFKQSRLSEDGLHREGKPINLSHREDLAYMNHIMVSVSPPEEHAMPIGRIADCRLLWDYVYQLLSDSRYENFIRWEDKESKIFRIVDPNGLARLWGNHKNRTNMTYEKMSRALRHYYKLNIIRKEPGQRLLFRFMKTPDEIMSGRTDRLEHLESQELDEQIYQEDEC

Chain of ETV1 (P50549 whole entry): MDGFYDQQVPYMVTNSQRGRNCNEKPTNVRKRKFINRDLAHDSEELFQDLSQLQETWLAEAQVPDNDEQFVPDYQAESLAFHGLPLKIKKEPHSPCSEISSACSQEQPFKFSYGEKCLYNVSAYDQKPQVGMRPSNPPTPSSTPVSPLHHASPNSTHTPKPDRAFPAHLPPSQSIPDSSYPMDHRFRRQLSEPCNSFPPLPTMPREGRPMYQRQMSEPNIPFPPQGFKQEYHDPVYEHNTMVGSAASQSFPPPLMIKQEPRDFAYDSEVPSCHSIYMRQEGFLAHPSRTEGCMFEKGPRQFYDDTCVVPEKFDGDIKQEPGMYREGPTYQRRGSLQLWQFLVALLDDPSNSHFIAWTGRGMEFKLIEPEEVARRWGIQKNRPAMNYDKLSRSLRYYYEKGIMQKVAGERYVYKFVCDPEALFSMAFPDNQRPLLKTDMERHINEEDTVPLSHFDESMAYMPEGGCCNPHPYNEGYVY
Chain of HSF1 (Q00613 whole entry): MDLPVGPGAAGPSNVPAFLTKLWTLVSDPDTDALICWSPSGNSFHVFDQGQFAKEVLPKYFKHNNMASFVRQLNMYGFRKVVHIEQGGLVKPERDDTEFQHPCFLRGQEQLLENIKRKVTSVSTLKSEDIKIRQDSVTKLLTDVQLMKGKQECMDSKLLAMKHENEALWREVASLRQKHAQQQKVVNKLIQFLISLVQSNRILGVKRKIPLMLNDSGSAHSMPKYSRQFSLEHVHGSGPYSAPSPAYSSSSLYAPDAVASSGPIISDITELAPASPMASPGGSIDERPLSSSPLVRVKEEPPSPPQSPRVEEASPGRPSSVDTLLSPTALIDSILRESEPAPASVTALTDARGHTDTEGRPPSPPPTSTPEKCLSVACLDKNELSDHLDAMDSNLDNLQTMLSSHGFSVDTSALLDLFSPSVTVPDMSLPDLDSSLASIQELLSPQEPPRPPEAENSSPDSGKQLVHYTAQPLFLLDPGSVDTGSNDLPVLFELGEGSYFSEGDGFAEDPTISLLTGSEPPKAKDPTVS
Chain of ELF4 (Q99607 whole entry): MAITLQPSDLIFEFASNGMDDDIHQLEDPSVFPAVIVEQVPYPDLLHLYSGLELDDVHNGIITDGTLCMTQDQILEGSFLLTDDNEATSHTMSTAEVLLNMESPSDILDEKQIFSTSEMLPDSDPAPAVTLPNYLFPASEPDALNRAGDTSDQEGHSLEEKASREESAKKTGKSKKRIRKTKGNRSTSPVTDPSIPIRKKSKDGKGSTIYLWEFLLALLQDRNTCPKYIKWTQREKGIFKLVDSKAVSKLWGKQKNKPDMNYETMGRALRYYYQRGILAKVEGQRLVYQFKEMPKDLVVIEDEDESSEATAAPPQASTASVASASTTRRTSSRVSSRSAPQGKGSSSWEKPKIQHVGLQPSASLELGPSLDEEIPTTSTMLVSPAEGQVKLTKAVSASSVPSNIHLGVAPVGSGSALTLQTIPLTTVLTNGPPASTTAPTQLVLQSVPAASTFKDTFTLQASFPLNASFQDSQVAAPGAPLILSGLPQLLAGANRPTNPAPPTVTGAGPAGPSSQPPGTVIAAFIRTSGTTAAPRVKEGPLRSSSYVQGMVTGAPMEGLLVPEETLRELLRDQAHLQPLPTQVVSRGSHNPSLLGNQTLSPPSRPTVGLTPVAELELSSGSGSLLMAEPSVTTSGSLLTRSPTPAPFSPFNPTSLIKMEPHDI
Chain of ETV5 (P41161 whole entry): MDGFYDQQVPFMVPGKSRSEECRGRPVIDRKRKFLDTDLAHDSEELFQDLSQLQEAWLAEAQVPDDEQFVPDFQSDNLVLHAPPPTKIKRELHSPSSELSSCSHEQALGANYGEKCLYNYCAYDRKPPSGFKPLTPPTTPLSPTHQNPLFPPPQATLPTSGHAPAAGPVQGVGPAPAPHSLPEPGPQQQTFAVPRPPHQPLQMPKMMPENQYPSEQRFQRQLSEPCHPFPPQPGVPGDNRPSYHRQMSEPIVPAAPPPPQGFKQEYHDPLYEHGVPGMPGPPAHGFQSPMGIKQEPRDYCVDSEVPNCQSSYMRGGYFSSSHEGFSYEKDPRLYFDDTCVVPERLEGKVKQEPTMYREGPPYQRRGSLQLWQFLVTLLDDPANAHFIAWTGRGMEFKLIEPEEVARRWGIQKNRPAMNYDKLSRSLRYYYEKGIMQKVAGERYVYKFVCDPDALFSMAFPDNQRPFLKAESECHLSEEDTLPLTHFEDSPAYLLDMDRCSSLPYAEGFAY
Chain of CRX (O43186 whole entry): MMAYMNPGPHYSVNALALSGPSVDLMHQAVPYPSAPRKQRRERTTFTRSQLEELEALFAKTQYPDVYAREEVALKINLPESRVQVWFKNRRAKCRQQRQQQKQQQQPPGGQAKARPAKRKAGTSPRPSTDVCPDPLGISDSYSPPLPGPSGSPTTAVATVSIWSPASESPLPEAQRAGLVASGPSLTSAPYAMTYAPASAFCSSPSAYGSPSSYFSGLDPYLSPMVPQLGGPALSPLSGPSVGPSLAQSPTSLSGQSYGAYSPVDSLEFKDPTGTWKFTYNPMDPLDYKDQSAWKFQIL

Consider TCTAGC, for which the binding signal is 1.25 fold enrichment (6-mer frequency, TF over GST control) in [1]; 1.27 fold enrichment (6-mer frequency, TF over GST control) in assay [2]; 2.63 fold enrichment (6-mer frequency, TF over GST control) in [3]; 1.16 fold enrichment (6-mer frequency, TF over GST control) in assay [4]; 1.26 fold enrichment (6-mer frequency, TF over GST control) in assay [5]; 1.39 fold enrichment (6-mer frequency, TF over GST control) in assay [6]. In addition, the binding signal in [7] was 1.19 fold enrichment (6-mer frequency, TF over GST control); in [8] it was 1.32 fold enrichment (6-mer frequency, TF over GST control); in assay [9], 1.7 fold enrichment (6-mer frequency, TF over GST control); in [10], 1.21 fold enrichment (6-mer frequency, TF over GST control); in assay [11], 1.35 fold enrichment (6-mer frequency, TF over GST control); in assay [12], 1.27 fold enrichment (6-mer frequency, TF over GST control). Moreover, the binding signal in assay [13] was 1.3 fold enrichment (6-mer frequency, TF over GST control); in assay [14] it was 1.22 fold enrichment (6-mer frequency, TF over GST control); in assay [15], 1.36 fold enrichment (6-mer frequency, TF over GST control); in assay [16], 1.21 fold enrichment (6-mer frequency, TF over GST control); in assay [17] it was 1.32 fold enrichment (6-mer frequency, TF over GST control); in assay [18] it was 1.22 fold enrichment (6-mer frequency, TF over GST control).
